# In PubChem BioAssay (EPA / NIEHS):
# Inconclusive results are not listed. The source holds several records for some structures; these can differ, active in one and inactive in another. The source made the active and inactive calls. The calls were made as follows: active = hit-call score of the fitted dose curve at least 0.9, where 1 is the maximum; inconclusive = response in the unintended direction; inactive = score below 0.9.
# Molecular target: Adenosine receptor A1 (Bos taurus) (UniProt P28190)
# Sequence (P28190 whole entry, looked up): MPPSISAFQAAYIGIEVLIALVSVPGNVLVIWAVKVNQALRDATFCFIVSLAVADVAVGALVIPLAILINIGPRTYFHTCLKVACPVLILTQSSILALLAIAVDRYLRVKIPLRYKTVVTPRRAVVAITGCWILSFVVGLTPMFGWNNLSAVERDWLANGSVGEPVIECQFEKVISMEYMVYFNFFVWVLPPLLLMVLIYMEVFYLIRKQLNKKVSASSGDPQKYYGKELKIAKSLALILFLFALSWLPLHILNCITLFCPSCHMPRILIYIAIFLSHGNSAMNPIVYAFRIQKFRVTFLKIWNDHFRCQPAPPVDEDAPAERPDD
# Experiment: NVS_GPCR_bAdoR_NonSelective: NovaScreen (NVS) G Protein-Coupled Receptor Assay for bovine Adenosine Receptor (AdoR), Non-selective Binding (AID 2283244)
# How it was run: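 Bovine striatal membranes, radioligand displacement binding, 1 h after dosing, filter-based scintillation counting. Screened in duplicate at 25 uM, then concentration-response up to 50 uM; loss of specific binding relative to DMSO.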
Structure (SMILES),AC50,outcome
CCNc1nc(NC(C)C)nc(SC)n1,13.4 µM (active),
NS(=O)(=O)C(F)(F)C(F)(F)C(F)(F)C(F)(F)C(F)(F)C(F)(F)C(F)(F)C(F)(F)F,13.1 µM (active),
O=C(O)C(F)(F)C(F)(F)C(F)(F)C(F)(F)C(F)(F)C(F)(F)C(F)(F)C(F)(F)C(F)(F)F,,inactive
Oc1c(Cl)c(Cl)c(Cl)c(Cl)c1Cl,,inactive
Cc1ccccc1O,,inactive
Clc1ccc(Cl)cc1,,inactive

# Tested on: guinea pig Leukotriene B4 Receptor (LTB4), gene 100379538
# Experiment: NVS_GPCR_gLTB4: NovaScreen (NVS) G Protein-Coupled Receptor Assay for guinea pig Leukotriene B4 Receptor (LTB4) (AID 2283247)
# How it was run: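 Radioligand displacement on guinea pig spleen membranes, filter-based scintillation counting 2 h after dosing. Primary duplicate single point at 25 uM; hits over threshold (e.g. 30% inhibition) run in concentration-response up to 50 uM, DMSO baseline.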
Structure (SMILES),AC50,outcome
O=S(=O)(O)C(F)(F)C(F)(F)C(F)(F)C(F)(F)C(F)(F)C(F)(F)F,10.8 µM (active),
CCC(C)(c1ccc(O)cc1)c1ccc(O)cc1,6.38 µM (active),
CCC(C)c1cc([N+](=O)[O-])cc([N+](=O)[O-])c1O (stereo not given),,inactive
CC(C)(c1ccccc1)c1ccc(O)cc1,7.09 µM (active),
O=C(O)C(F)(F)C(F)(F)C(F)(F)C(F)(F)C(F)(F)C(F)(F)C(F)(F)C(F)(F)C(F)(F)F,11.6 µM (active),
O=S(=O)(O)C(F)(F)C(F)(F)C(F)(F)C(F)(F)F,12.2 µM (active),
O=C(O)C(F)(F)C(F)(F)C(F)(F)C(F)(F)C(F)(F)C(F)(F)C(F)(F)C(F)(F)F,25 µM (active),
Oc1ccc(C(c2ccc(O)cc2)(C(F)(F)F)C(F)(F)F)cc1,0.436 µM (active),

# Molecular target: guinea pig Leukotriene D4 Receptor (LTD4), CYSLTR1 (gene 100135514) (UniProt Q2NNR5)
# Sequence (Q2NNR5 whole entry, looked up): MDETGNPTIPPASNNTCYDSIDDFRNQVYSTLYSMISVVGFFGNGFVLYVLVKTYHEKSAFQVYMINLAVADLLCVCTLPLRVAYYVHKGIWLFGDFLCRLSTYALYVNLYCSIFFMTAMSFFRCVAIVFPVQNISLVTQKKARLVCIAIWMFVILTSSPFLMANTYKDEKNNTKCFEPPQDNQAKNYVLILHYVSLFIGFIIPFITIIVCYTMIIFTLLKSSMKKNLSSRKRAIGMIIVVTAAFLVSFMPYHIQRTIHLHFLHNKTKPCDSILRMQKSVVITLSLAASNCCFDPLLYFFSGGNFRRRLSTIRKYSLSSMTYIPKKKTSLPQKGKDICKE
# Experiment: NVS_GPCR_gLTD4: NovaScreen (NVS) G Protein-Coupled Receptor Assay for guinea pig Leukotriene D4 Receptor (LTD4) (AID 2283248)
# How it was run: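 Radioligand displacement on guinea pig lung membranes, 1 h incubation, filtration and scintillation counting; DMSO as negative control. Duplicate 25 uM primary screen, then singleton concentration-response up to 50 uM.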
row,Structure (SMILES),outcome
1,O=C(O)C(F)(F)C(F)(F)C(F)(F)C(F)(F)C(F)(F)C(F)(F)C(F)(F)C(F)(F)C(F)(F)F,inactive
2,O=C(O)C(F)(F)C(F)(F)C(F)(F)C(F)(F)C(F)(F)C(F)(F)C(F)(F)C(F)(F)F,inactive
3,Oc1c(Cl)c(Cl)c(Cl)c(Cl)c1Cl,inactive

# Molecular target: human Serotonin, 5-Hydroxytryptamine Receptor 2A (5HT2A), HTR2A (gene 3356) (UniProt P28223)
# Sequence (P28223 whole entry, looked up): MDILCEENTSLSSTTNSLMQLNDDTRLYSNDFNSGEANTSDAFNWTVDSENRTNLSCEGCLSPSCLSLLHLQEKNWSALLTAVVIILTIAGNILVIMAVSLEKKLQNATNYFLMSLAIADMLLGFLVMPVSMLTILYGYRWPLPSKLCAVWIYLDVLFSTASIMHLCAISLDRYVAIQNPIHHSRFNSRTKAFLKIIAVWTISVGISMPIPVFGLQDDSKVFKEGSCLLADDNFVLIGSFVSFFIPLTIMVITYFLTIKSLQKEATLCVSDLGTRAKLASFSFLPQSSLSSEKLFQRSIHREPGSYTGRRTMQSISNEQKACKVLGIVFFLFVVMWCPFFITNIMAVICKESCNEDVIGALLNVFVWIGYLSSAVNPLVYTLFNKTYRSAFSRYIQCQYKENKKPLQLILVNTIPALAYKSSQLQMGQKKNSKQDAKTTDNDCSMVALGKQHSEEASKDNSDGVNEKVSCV
# Experiment: NVS_GPCR_h5HT2A: NovaScreen (NVS) G Protein-Coupled Receptor Assay for human Serotonin, 5-Hydroxytryptamine Receptor 2A (5HT2A) (AID 2283249)
# How it was run: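 Human cortex membranes, cell-free radioligand binding; filter-based scintillation read 1.5 h after dosing. Duplicate screen at 25 uM first; displacement of specific binding (loss of signal) versus DMSO.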
Structure (SMILES),AC50,outcome
CCCCCCCCCC[N+](C)(C)CCCCCCCCCC,5 µM (active),
Cc1cccc(C)c1N,,inactive
Oc1ccc(C(c2ccc(O)cc2)(C(F)(F)F)C(F)(F)F)cc1,10.4 µM (active),

# Tested on: guinea pig Muscarinic, Peripheral (Mperiperal) Receptor, Non-selective Binding, gene 100379235
# Experiment: NVS_GPCR_gMPeripheral_NonSelective: NovaScreen (NVS) G Protein-Coupled Receptor Assay for guinea pig Muscarinic, Peripheral (Mperiperal) Receptor, Non-selective Binding (AID 2283250)
# How it was run: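 Guinea pig bladder membranes, radioligand binding read 1 h after dosing by filter scintillation counting; loss of signal vs DMSO. Primary duplicate screen at 25 uM, then concentration-response up to 50 uM.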
Structure (SMILES),outcome,AC50
O=C(N[C@H]1CN2CCC1CC2)c1cc2ccoc2cn1,inactive,
CCCCCCCCCC[N+](C)(C)CCCCCCCCCC,,25 µM (active)
Oc1ccc(C(c2ccc(O)cc2)(C(F)(F)F)C(F)(F)F)cc1,,13.6 µM (active)

# Molecular target: human Serotonin, 5-Hydroxytryptamine Receptor 5A (5HT5A), HTR5A (gene 3361) (UniProt P47898)
# Sequence (P47898 whole entry, looked up): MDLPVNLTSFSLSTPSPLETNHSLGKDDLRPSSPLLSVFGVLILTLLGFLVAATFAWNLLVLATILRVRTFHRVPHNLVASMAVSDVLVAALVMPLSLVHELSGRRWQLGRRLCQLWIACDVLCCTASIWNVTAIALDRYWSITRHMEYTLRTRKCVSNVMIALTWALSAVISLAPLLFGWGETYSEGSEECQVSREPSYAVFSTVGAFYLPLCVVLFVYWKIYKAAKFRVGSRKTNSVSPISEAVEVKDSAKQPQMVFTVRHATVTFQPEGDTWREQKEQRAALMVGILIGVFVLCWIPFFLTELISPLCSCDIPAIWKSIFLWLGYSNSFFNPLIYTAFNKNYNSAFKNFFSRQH
# Experiment: NVS_GPCR_h5HT5A: NovaScreen (NVS) G Protein-Coupled Receptor Assay for human Serotonin, 5-Hydroxytryptamine Receptor 5A (5HT5A) (AID 2283251)
# How it was run: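 Cell-free radioligand displacement binding on HEK293-derived membrane protein, 1 h incubation, filter-based scintillation counting. Primary screen in duplicate at 25 uM, actives followed in concentration series; loss of signal fitted versus DMSO.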
Structure (SMILES),AC50,outcome
CCC(C)(c1ccc(O)cc1)c1ccc(O)cc1,13.4 µM (active),
CC(C)(c1ccccc1)c1ccc(O)cc1,25 µM (active),
O=C(O)C(F)(F)C(F)(F)C(F)(F)C(F)(F)C(F)(F)C(F)(F)C(F)(F)C(F)(F)C(F)(F)F,20.7 µM (active),
COc1ccc(O)c(C(C)(C)C)c1,,inactive
O=C(O)C(F)(F)C(F)(F)C(F)(F)C(F)(F)C(F)(F)C(F)(F)C(F)(F)C(F)(F)F,17.7 µM (active),
CCCCCCCCCC[N+](C)(C)CCCCCCCCCC,9.63 µM (active),
Oc1ccc(C(c2ccc(O)cc2)(C(F)(F)F)C(F)(F)F)cc1,8.39 µM (active),

# Molecular target: guinea pig Opioid, Kappa 1 Receptor (OpiateK), OPRK1 (gene 100135587) (UniProt P41144)
# Sequence (P41144 whole entry, looked up): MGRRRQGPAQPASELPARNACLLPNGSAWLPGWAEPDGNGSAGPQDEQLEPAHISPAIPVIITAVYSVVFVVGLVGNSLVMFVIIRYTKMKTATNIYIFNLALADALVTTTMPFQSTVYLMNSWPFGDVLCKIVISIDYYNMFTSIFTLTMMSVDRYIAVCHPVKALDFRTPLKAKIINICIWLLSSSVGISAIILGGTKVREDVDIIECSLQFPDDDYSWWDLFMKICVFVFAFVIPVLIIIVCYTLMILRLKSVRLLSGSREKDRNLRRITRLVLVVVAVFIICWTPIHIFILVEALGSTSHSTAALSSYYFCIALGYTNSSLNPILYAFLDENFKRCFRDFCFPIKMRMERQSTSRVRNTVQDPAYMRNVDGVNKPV
# Experiment: NVS_GPCR_gOpiateK: NovaScreen (NVS) G Protein-Coupled Receptor Assay for guinea pig Opioid, Kappa 1 Receptor (OpiateK) (AID 2283252);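 also: radioligand displacement from kappa opioid receptor in guinea pig cerebellar membranes; active means reduced radioligand binding relative to DMSO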
# How it was run: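 Guinea pig cerebellar membranes were incubated with a radioligand for 2 h after compound addition; bound radioactivity was read by filter-based scintillation counting. Loss of specific binding relative to DMSO baseline defined activity; primary screen at 25 uM in duplicate.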
Structure (SMILES),outcome,AC50
O=C(N[C@H]1CN2CCC1CC2)c1cc2ccoc2cn1,inactive,
CC(C)(O)C(=O)Nc1ccc([N+](=O)[O-])c(C(F)(F)F)c1,inactive,
C[C@]12CCC(=O)C=C1CC[C@@H]1[C@@H]2CC[C@]2(C)C(=O)CC[C@@H]12,inactive,
CCC(C)(c1ccc(O)cc1)c1ccc(O)cc1,inactive,
CC1=C2C[C@H]3[C@@H](CC=C4C[C@@H](O)CC[C@@]43C)[C@@H]2CC[C@]12O[C@@H]1C[C@H](C)CN[C@H]1[C@H]2C,,1.33 µM (active)
Oc1c(Cl)c(Cl)c(Cl)c(Cl)c1Cl,inactive,12.6 µM (active)
Oc1ccc(C(c2ccc(O)cc2)(C(F)(F)F)C(F)(F)F)cc1,,14 µM (active)

# Molecular target: human Serotonin, 5-Hydroxytryptamine Receptor 6 (5HT6), HTR6 (gene 3362) (UniProt P50406)
# Sequence (P50406 whole entry, looked up): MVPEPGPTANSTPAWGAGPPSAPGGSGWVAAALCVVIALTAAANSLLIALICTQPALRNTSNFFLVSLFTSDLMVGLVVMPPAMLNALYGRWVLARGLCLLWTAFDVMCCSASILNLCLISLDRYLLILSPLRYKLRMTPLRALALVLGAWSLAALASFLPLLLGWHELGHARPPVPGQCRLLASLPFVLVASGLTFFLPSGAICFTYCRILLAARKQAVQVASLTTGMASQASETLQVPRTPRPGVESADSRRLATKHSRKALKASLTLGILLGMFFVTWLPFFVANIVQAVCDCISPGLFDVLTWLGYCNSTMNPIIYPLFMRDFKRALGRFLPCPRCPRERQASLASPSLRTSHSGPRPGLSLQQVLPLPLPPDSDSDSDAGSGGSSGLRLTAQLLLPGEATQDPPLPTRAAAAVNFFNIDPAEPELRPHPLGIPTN
# Experiment: NVS_GPCR_h5HT6: NovaScreen (NVS) G Protein-Coupled Receptor Assay for human Serotonin, 5-Hydroxytryptamine Receptor 6 (5HT6) (AID 2283253)
# How it was run: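 Radioligand binding to 5HT6 in HEK293-derived membranes, cell-free, 1 h after dosing; bound ligand measured by filter-based scintillation counting. Primary screen in duplicate at 25 uM; actives retested in concentration series.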
Structure (SMILES),AC50,outcome
CCC(C)(c1ccc(O)cc1)c1ccc(O)cc1,6.29 µM (active),
CC(C)(c1ccccc1)c1ccc(O)cc1,4.96 µM (active),
COc1ccc(O)c(C(C)(C)C)c1,25 µM (active),
Oc1ccc(Cl)cc1Cl,,inactive
CCCCCCCCCC[N+](C)(C)CCCCCCCCCC,13.9 µM (active),
Oc1ccc(C(c2ccc(O)cc2)(C(F)(F)F)C(F)(F)F)cc1,0.352 µM (active),

# Molecular target: human Adenosine A1 Receptor (AdoRA1), ADORA1 (gene 134) (UniProt P30542)
# Sequence (P30542 whole entry, looked up): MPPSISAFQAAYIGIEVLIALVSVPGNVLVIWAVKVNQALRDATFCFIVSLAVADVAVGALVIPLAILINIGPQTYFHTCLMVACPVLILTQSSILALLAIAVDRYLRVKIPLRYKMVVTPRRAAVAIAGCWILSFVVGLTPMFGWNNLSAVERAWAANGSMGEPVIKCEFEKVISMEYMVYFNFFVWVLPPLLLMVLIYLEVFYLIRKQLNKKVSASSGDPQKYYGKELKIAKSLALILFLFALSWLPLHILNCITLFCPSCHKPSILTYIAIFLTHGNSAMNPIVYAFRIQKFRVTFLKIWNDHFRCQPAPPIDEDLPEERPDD
# Experiment: NVS_GPCR_hAdoRA1: NovaScreen (NVS) G Protein-Coupled Receptor Assay for human Adenosine A1 Receptor (AdoRA1) (AID 2283254)
# How it was run: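 Membranes from human cortical tissue were incubated with radioligand and test chemical for 1 hour, then filtered and counted. Activity was taken as signal loss relative to DMSO, screened at 25 uM in duplicate before concentration-response follow-up.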
Structure (SMILES),AC50,outcome
CCNc1nc(NC(C)C)nc(SC)n1,13.7 µM (active),
CCC(C)(c1ccc(O)cc1)c1ccc(O)cc1,25 µM (active),
CC(C)(c1ccccc1)c1ccc(O)cc1,9.28 µM (active),
Cc1cc2c3c(c1)C(c1ccccc1)=N[C@@H](NC(=O)c1ccncc1)C(=O)N3CC2,,inactive
Oc1c(Cl)c(Cl)c(Cl)c(Cl)c1Cl,,inactive
Oc1ccc(C(c2ccc(O)cc2)(C(F)(F)F)C(F)(F)F)cc1,16.6 µM (active),
